Hits are enriched below; roughly 14% of the tested compounds scored in any of these assays.
Pf growth 48h: P. falciparum growth inhibition at 48 hours (one generation); P. falciparum luciferase growth in erythrocytes, 48 h; Potency, µM (titrated, usually from 28.7 µM), inactives show at the top dose activity change, negative = inhibition, most hits filed as inhibitors; hit rate 5.9% among 310,000; AID 504832; further: potency means the concentration at half of the fitted maximal effect
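Growth was read as firefly luciferase luminescence after a 48 h, 37 C, 5% CO2 exposure of compounds to reporter-bearing P. falciparum cultures (0.1% parasitemia, 2% hematocrit final) in Albumax-supplemented RPMI 1640.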
HCMV inh: human cytomegalovirus inhibition | HFF cells, HCMV-luciferase reporter, 72 h; stronger effect = lower value | activity change, negative = inhibition, % at 57.5 µM | hit rate 4.5% among 410,000 | AID 1259415; in the data active means activity change below about -60%; inconclusive means no clear call, values can overlap the other calls; inactive means above about -39%
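Cell-based, HFFs, 1000 cells/well, 16 h 37C; cpds in DMSO + HCMV-luc, MOI 1 PFU/cell; 72 h 37C; OneGlo luminescence after 5 min RT; norm. to buffer vs Salinomycin 10uM.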
Pf growth 96h: P. falciparum growth inhibition at 96 hour, primary screen for plastid delayed-death inhibitors | P. falciparum luciferase reporter growth, 96 h | Potency, µM (titrated, usually from 28.7 µM), for the others: at the highest dose activity change, negative = inhibition, actives largely listed as inhibitors | hit rate 6.9% among 320,000 | AID 504834; further: potency means the concentration at half of the fitted maximal effect
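Plates of compound plus infected erythrocytes (2% hematocrit, 0.05% parasitemia final) incubate 96 hours, 37 C, 5% CO2. Detection reagent added; reduced luminescence from the parasites' luciferase reporter flags inhibition.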
FBPA Giardia inh: blocks Giardia fructose-bisphosphate aldolase activity. A8B2U2. purified Giardia FBPA. Potency, µM (titrated, usually from 59.6 µM), without a hit: top-dose activity, negative = inhibition, actives largely listed as inhibitors. hit rate 0.71% among 290,000. AID 2451; further: potency means the concentration at half of the fitted maximal effect; nearly all actives have a fitted effect of over 55% in size
Target sequence (A8B2U2 whole entry, looked up): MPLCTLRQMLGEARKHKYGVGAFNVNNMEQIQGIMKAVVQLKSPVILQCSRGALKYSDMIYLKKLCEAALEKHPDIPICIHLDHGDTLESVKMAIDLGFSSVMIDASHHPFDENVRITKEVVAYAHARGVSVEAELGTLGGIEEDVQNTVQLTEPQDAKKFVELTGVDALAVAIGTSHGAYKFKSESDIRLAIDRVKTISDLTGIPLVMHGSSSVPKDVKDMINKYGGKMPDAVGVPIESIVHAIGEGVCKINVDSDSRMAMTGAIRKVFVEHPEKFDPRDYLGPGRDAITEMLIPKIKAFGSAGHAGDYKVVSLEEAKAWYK
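40 nM FBPA preincubated 10 min at RT with compound (up to 57.5 uM final), then substrate plus GAPDH/TPI/NAD/arsenate coupling and diaphorase/resazurin added. Fluorescence read after 20 min at RT, 525/598 nm.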
Sm TGR inh: inhibitors of Schistosoma mansoni thioredoxin glutathione reductase. purified TGR, DTNB reduction, TNB absorbance 405 nm. Potency, µM (top dose mostly 114 µM), for inactives: at the highest dose activity change, negative = inhibition, most hits filed as inhibitors. hit rate 3% among 360,000. AID 485364; further: potency means the concentration at half of the fitted maximal effect; nearly all actives have a fitted effect of over 60% in size
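First, TGR (20 nM dispensed) and NADPH were mixed with compound. Second, a 15 min room-temperature incubation followed. Third, further NADPH and then DTNB were added to start the reaction. Finally, TNB absorbance was monitored kinetically.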
Numbers without * were called inactive. Unless noted, the call rests on the fitted dose curve; in most records, active means well fitted curve in the direction sought with a large enough effect; inconclusive means small, poorly fitted or top-dose-only effect, or another doubt; inactive means no such curve, though single readings can be large; an effect the other way counts as inactive or inconclusive. On the % scale 0 is the no-effect control and ±100 the full control effect.

For COc1cc(CNC(C)(C)CO)cc(Br)c1OCc1ccccc1 the results were Pf growth 48h inconclusive, HCMV inh -32.2, Pf growth 96h inconclusive, FBPA Giardia inh -4.0% and Sm TGR inh -1.4%.
`C(=NCc1ccccc1)N1c2ccccc2-n2cccc2C1CCc1ccccc1` (stereo unspecified) gave HCMV inh 53.0.
`O=C1CC(N2CCN(c3ccc(F)cc3)CC2)C(=O)N1c1ccc(F)cc1` (stereo unspecified) gave Pf growth 48h -6.5%, HCMV inh 1.8, Pf growth 96h inconclusive, FBPA Giardia inh 3.2% and Sm TGR inh -13.3%.
CC1CCN(C(=O)c2ccc(S(=O)(=O)Cc3cccc(F)c3)c([N+](=O)[O-])c2)CC1 was read as Pf growth 48h -28.6%, HCMV inh -84.4*, Pf growth 96h inconclusive, FBPA Giardia inh 1.6% and Sm TGR inh 3.55µM*.
CCOc1ccc(CCNC(=O)CCC(=O)N2CCOc3ccccc32)cc1OCC was read as Pf growth 48h 1.5%, HCMV inh 14.8, Pf growth 96h 2.4%, FBPA Giardia inh 12.1% and Sm TGR inh -24.5%.
Screening CC(NC(=O)CCn1c(=O)c2cccn2c2ccc(F)cc21)c1ccccc1 (stereo unspecified) returned HCMV inh -10.7 and Sm TGR inh 9.1%.
`O=C(NCc1ccco1)c1cccs1` gave Pf growth 48h inconclusive, HCMV inh 20.4, FBPA Giardia inh -9.8% and Sm TGR inh 35.5µM*.
Screening Cc1noc(C)c1S(=O)(=O)N(CC(=O)NCc1ccccc1Cl)c1ccc(C(C)C)cc1 returned HCMV inh -62.0* and Sm TGR inh 0.4%.
For O=S(=O)(NCCc1ccccc1)c1ccc(Br)cc1 the results were Pf growth 48h -6.3%, HCMV inh 61.8, Pf growth 96h 13.1µM*, FBPA Giardia inh 2.8% and Sm TGR inh 0.5%.
O=C1c2ccccc2C(=O)N1c1cccc(-c2csc(Nc3ccc4c(c3)OCO4)n2)c1 was read as Pf growth 48h 17.8%, Pf growth 96h 10.4µM*, FBPA Giardia inh -18.4% and Sm TGR inh 50.1µM*.
Screening O=C(Nc1ccc(F)cc1)N(Cc1ccco1)Cc1cc2cc3c(cc2[nH]c1=O)OCO3 returned Pf growth 48h 10.4µM*, HCMV inh inconclusive, Pf growth 96h inconclusive, FBPA Giardia inh -0.2% and Sm TGR inh 0.0%.
Screening COCCCNC(=O)c1ccc(Cn2c(=O)c3ccccc3n(Cc3ccccc3C#N)c2=O)cc1 returned HCMV inh 0.7, Pf growth 96h -31.6%, FBPA Giardia inh 9.4% and Sm TGR inh -3.4%.
`Cc1cc(NC(=O)CSc2nnc(C3COc4ccccc4O3)n2C)no1` (stereo unspecified) gave Pf growth 48h 2.9%, HCMV inh -78.1*, Pf growth 96h 0.2%, FBPA Giardia inh 1.3% and Sm TGR inh -3.1%.
O=C(/C=C/c1ccco1)NC(=S)Nc1ccc(N2CCOCC2)c(Cl)c1 was read as Pf growth 48h 1.0%, HCMV inh 44.2, Pf growth 96h 39.7%, FBPA Giardia inh -8.4% and Sm TGR inh 39.8µM*.
`Cc1nc(SCC(=O)c2cc3ccccc3oc2=O)c(C#N)c(-c2ccccc2)c1C(=O)Nc1ccccc1` gave Pf growth 48h 10.6%, HCMV inh -8.0, Pf growth 96h -83.1%, FBPA Giardia inh 3.4% and Sm TGR inh -2.8%.
Screening COc1ccc(Cl)cc1NC(=O)CSc1nccn1-c1ccc(Cl)cc1 returned HCMV inh -81.5* and Sm TGR inh -1.8%.
Screening COc1ccc(NC(=O)c2cc(S(=O)(=O)N3CCc4ccccc43)cn2C)cc1 returned Pf growth 48h 9.28µM*, HCMV inh 20.1, Pf growth 96h -10.3%, FBPA Giardia inh 0.2% and Sm TGR inh -12.5%.
`O=C(NCCc1ccccc1)C(=O)NCC1OCCCN1S(=O)(=O)c1cc(F)ccc1F` (stereo unspecified) gave Pf growth 48h inconclusive, HCMV inh 20.9, Pf growth 96h inconclusive and Sm TGR inh -8.2%.
CN1CCN(c2ccc(Cl)cc2NC(=O)c2ccc(S(=O)(=O)N(C)C)cc2)CC1 was read as HCMV inh 77.0, Pf growth 96h 3.29µM*, FBPA Giardia inh -0.8% and Sm TGR inh -4.5%.
